From PubChem BioAssay (EPA / NIEHS)
Active and inactive are the calls of the source. How the source made its calls: active means hit-call score of the fitted dose curve at least 0.9, where 1 is the maximum; inactive means score below 0.9.

Experiments:
[1] = read-out: TIMP metallopeptidase inhibitor 1 (TIMP1), TIMP1 (gene 7076); assay: BSK_hDFCGF_TIMP1: BioMAP Diversity Plus: hDFCGF Assay for TIMP metallopeptidase inhibitor 1 (TIMP1) Biomarker Activity (AID 2283062); settings: primary human foreskin fibroblasts; actives raise or lower the signal
Method in brief: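 Bidirectional curve fitting against DMSO baseline yielded this endpoint, based on ELISA detection of TIMP-1 in primary human foreskin fibroblasts exposed to compound for 24 h.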

[2] = read-out: Monokine induced gamma interferon (MIG), CXCL9 (gene 4283); assay: BSK_hDFCGF_MIG: BioMAP Diversity Plus: hDFCGF Assay for Monokine induced gamma interferon (MIG) Biomarker Activity (AID 2283063); settings: primary human foreskin fibroblasts; actives raise or lower the signal
Method in brief: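 Endpoint derived by bidirectional fitting relative to DMSO; MIG quantified via ELISA in primary human foreskin fibroblasts harvested 24 h after dosing.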

[3] = read-out: Matrix Metallopeptidase 1 (MMP1), MMP1 (gene 4312); assay: BSK_hDFCGF_MMP1: BioMAP Diversity Plus: hDFCGF Assay for Matrix Metallopeptidase 1 (MMP1) Biomarker Activity (AID 2283064); settings: primary human foreskin fibroblasts; actives raise or lower the signal
Method in brief: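 MMP1 levels quantified by ELISA 24 h after dosing human dermal fibroblast cultures, with parallel SRB total-protein staining for overt cytotoxicity. Data fitted in both directions against DMSO baseline.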

[4] = read-out: Vascular cell adhesion molecule 1 (VCAM1), VCAM1 (gene 7412); assay: BSK_hDFCGF_VCAM1: BioMAP Diversity Plus: hDFCGF Assay for Vascular cell adhesion molecule 1 (VCAM1) Biomarker Activity (AID 2283065); settings: primary human foreskin fibroblasts; actives raise or lower the signal
Method in brief: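 Measured after 24 h chemical treatment of primary human skin fibroblasts, VCAM-1 was detected by ELISA and concentration-response analysed in both directions versus DMSO vehicle.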

[5] = read-out: Plasminogen activator inhibitor-1 (PAI1), SERPINE1 (gene 5054); assay: BSK_hDFCGF_PAI1: BioMAP Diversity Plus: hDFCGF Assay for Plasminogen activator inhibitor-1 (PAI1) Biomarker Activity (AID 2283066); settings: primary human foreskin fibroblasts; actives raise or lower the signal
Method in brief: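 Human skin fibroblast cultures receive chemical for 24 h before PAI-1 is measured by ELISA; signal changes are fitted bidirectionally against DMSO-treated wells.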

[6] = read-out: Intercellular Adhesion Molecule 1 (ICAM1), ICAM1 (gene 3383); assay: BSK_KF3CT_ICAM1: BioMAP Diversity Plus: KF3CT Assay for Intercellular Adhesion Molecule 1 (ICAM1) Biomarker Activity (AID 2283067); settings: primary human keratinocytes with fibroblasts; actives raise or lower the signal
Method in brief: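 Bidirectional curve fitting against a DMSO baseline was applied to ICAM-1 ELISA signal from primary human skin co-cultures harvested 24 h after treatment, with SRB staining of parallel wells for overt cytotoxicity.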

[7] = read-out: Interferon-gamma inducible Protein 10 (IP10), CXCL10 (gene 3627); assay: BSK_KF3CT_IP10: BioMAP Diversity Plus: KF3CT Assay for Interferon-gamma inducible Protein 10 (IP10) Biomarker Activity (AID 2283068); settings: primary human keratinocytes with fibroblasts; actives raise or lower the signal
Method in brief: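 Signal is secreted/surface IP-10 by ELISA in a human primary skin co-culture of keratinocytes and foreskin fibroblasts, taken 24 h post-dosing; DMSO served as negative control.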

[8] = BSK_KF3CT_SRB: Viability Assessment in the BioMAP Diversity Plus: KF3CT Assay (AID 2283069); settings: primary human keratinocytes with fibroblasts;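 further: total protein by sulforhodamine B staining as a cytotoxicity measure; read 24 h after compound addition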
Method in brief: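 Cytotoxicity was gauged by SRB staining (0.1% SRB, 10% TCA fixation, 560 nm) of parallel cultures at 24 h. The cells were primary human skin keratinocytes co-cultured with fibroblasts, and activity was fitted in both directions against DMSO.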

[9] = read-out: Interleukin-1 alpha (IL1a), IL1A (gene 3552); assay: BSK_KF3CT_IL1a: BioMAP Diversity Plus: KF3CT Assay for Interleukin-1 alpha (IL1a) Biomarker Activity (AID 2283070); settings: primary human keratinocytes with fibroblasts; actives raise or lower the signal
Method in brief: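 IL-1a was detected by ELISA 24 h after chemical treatment of a co-culture of human skin keratinocytes and foreskin fibroblasts. Gain or loss of signal was fitted against the DMSO baseline.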

[10] = read-out: TIMP metallopeptidase inhibitor 2 (TIMP2), TIMP2 (gene 7077); assay: BSK_KF3CT_TIMP2: BioMAP Diversity Plus: KF3CT Assay for TIMP metallopeptidase inhibitor 2 (TIMP2) Biomarker Activity (AID 2283071); settings: primary human keratinocytes with fibroblasts; actives raise or lower the signal
Method in brief: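 Measurements come from ELISA detection of TIMP-2 at 24 hours in a dosed human keratinocyte and foreskin fibroblast co-culture. DMSO serves as negative control and baseline.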

[11] = read-out: Transforming growth factor beta 1 (TGFb1), TGFB1 (gene 7040); assay: BSK_KF3CT_TGFb1: BioMAP Diversity Plus: KF3CT Assay for Transforming growth factor beta 1 (TGFb1) Biomarker Activity (AID 2283072); settings: primary human keratinocytes with fibroblasts; actives raise or lower the signal
Method in brief: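 TGF-b1 ELISA on a 24 h dosed co-culture of human keratinocytes and foreskin fibroblasts; cytotoxicity tracked in parallel cultures by SRB staining.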

[12] = read-out: C-C motif chemokine 2 (Homo sapiens) (UniProt P13500); assay: BSK_KF3CT_MCP1: BioMAP Diversity Plus: KF3CT Assay for Monocyte Chemoattractant Protein 1 (MCP1/CCL2) Biomarker Activity (AID 2283073); settings: primary human keratinocytes with fibroblasts; actives raise or lower the signal
Method in brief: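 Biomarker MCP-1 is measured by ELISA in primary human keratinocytes co-cultured with foreskin fibroblasts, 24 h after chemical treatment; DMSO serves as the negative control and activity baseline.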

[13] = read-out: Matrix Metallopeptidase 9 (MMP9), MMP9 (gene 4318); assay: BSK_KF3CT_MMP9: BioMAP Diversity Plus: KF3CT Assay for Matrix Metallopeptidase 9 (MMP9) Biomarker Activity (AID 2283074); settings: primary human keratinocytes with fibroblasts; actives raise or lower the signal
Method in brief: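 MMP-9 quantified by ELISA after 24 h chemical treatment of primary human skin keratinocyte/fibroblast co-cultures; gain or loss fitted against DMSO, with parallel SRB staining (0.1% SRB, 560 nm) for overt cytotoxicity.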

[14] = read-out: CD40, CD40 (gene 958); assay: BSK_LPS_CD40: BioMAP Diversity Plus: LPS Assay for CD40 Biomarker Activity (AID 2283076); settings: primary human HUVEC with PBMC; actives raise or lower the signal
Method in brief: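 Using a multiplexed primary human co-culture (umbilical vein endothelium plus PBMC), CD40 was read by ELISA 24 h after dosing, with cytotoxicity tracked by sulforhodamine B staining of parallel cultures and activity fitted bidirectionally versus DMSO.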

[15] = read-out: E-selectin (Homo sapiens) (UniProt P16581); assay: BSK_LPS_Eselectin: BioMAP Diversity Plus: LPS Assay for Eselectin Biomarker Activity (AID 2283077); settings: primary human HUVEC with PBMC; actives raise or lower the signal
Method in brief: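 Dose chemical onto LPS-driven HUVEC/PBMC co-culture; after 24 h, run ELISA for E-selectin; fit up- and down-going responses relative to DMSO control.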

[16] = read-out: Interleukin-8 (IL8), CXCL8 (gene 3576); assay: BSK_LPS_IL8: BioMAP Diversity Plus: LPS Assay for Interleukin-8 (IL8) Biomarker Activity (AID 2283078); settings: primary human HUVEC with PBMC; actives raise or lower the signal
Method in brief: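 In this LPS system, chemical-treated human umbilical vein endothelium/PBMC co-cultures were harvested at 24 h for IL-8 ELISA.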

[17] = BSK_LPS_SRB: Viability Assessment in the BioMAP Diversity Plus: LPS Assay (AID 2283079); settings: primary human HUVEC with PBMC;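 further: total protein by sulforhodamine B absorbance as a cytotoxicity measure; measured one day after compound addition; fitted in both directions against DMSO so loss or gain of signal counts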
Method in brief: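 Cytotoxicity endpoint in human endothelial–PBMC co-culture: 24 h exposure, then SRB (0.1%) staining, 560 nm read.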

[18] = read-out: Interleukin-1 alpha (IL1a), IL1A (gene 3552); assay: BSK_LPS_IL1a: BioMAP Diversity Plus: LPS Assay for Interleukin-1 alpha (IL1a) Biomarker Activity (AID 2283080); settings: primary human HUVEC with PBMC; actives raise or lower the signal
Method in brief: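 Primary human HUVEC and PBMC co-culture stimulated with LPS is dosed and harvested at 24 h. Both increases and decreases in ELISA-measured IL-1a are scored relative to DMSO.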

[19] = read-out: Monocyte Chemoattractant Protein-1 (MCP1), CCL2 (gene 6347); assay: BSK_LPS_MCP1: BioMAP Diversity Plus: LPS Assay for Monocyte Chemoattractant Protein-1 (MCP1) Biomarker Activity (AID 2283081); settings: primary human HUVEC with PBMC; actives raise or lower the signal
Method in brief: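 Values derive from bidirectional fitting against DMSO of ELISA-measured MCP-1 in a human primary endothelial and mononuclear cell co-culture, 24 h after chemical addition under LPS activation.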

[20] = read-out: urokinase plasminogen activator (uPA), PLAU (gene 5328); assay: BSK_KF3CT_uPA: BioMAP Diversity Plus: KF3CT Assay for urokinase plasminogen activator (uPA) Biomarker Activity (AID 2283075); settings: primary human keratinocytes with fibroblasts; actives raise or lower the signal
Method in brief: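 ELISA read-out of uPA 24 h after dosing human skin keratinocytes co-cultured with foreskin fibroblasts. Signal change fitted both ways relative to DMSO; sulforhodamine B on parallel cultures marks overt cytotoxicity.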

Measured: outcome

E-selectin (Homo sapiens), sequence (P16581 whole entry, looked up): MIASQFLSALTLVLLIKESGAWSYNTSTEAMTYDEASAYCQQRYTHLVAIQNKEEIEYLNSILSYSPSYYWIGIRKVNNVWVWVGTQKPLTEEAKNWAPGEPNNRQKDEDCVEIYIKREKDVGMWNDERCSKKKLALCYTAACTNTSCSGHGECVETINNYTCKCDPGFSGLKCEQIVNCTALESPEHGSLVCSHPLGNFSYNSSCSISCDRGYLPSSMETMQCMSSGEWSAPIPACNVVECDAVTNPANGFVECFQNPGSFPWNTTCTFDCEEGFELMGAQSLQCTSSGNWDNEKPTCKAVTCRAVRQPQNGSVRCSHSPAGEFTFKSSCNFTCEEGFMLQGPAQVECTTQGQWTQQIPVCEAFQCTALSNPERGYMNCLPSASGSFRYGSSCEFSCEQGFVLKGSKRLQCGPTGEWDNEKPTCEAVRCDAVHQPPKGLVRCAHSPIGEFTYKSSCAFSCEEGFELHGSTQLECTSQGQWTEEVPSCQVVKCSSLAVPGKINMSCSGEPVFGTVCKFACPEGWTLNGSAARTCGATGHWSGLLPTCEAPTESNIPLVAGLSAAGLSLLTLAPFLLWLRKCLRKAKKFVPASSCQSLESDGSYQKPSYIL

CC/C(=C\C(=N/O)C(N)=O)C(C)[N+](=O)[O-] (stereo unspecified)
not listed: [20]
inactive: all other assays above

Cc1ccc(N)cc1O
not listed: [20]
inactive: all other assays above

CC1=CC(=O)CC(C)(C)C1
inactive: all assays above

CC(C)=CCCC(C)CCO (stereo unspecified)
not listed: [20]
inactive: all other assays above

CCCN(C1CCN(C(=O)C2CCNCC2)CC1)[C@@H]1CCc2ccc(OC)cc2C1
not listed: [20]
inactive: all other assays above
